PubChem BioAssay (NCATS)
Records with an inconclusive call do not appear. Active and inactive are the calls of the source. Calls follow the shape of the dose curve; as a rule, active = well fitted inhibition curve with a large enough effect; inconclusive = small, poorly fitted or top-dose-only effect; inactive = flat fitted curve, though single readings scatter.

Tests used:
Assay in all cases: qHTS profiling for inhibitors of Plasmodium falciparum proliferation (AID 504749); also: nearly all actives have a fitted effect of over 60% in size
Conditions in all cases: P. falciparum in erythrocytes, SYBR Green DNA, 72 h; series mostly up to 28.7 µM
7G8 = system: 7G8
Method in brief: (§1)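 In a 72 h erythrocytic culture (37 C, humidified, 5% CO2) at 2.5% hematocrit and 0.3% starting parasitemia, compounds were tested; SYBR Green I in detergent lysis buffer stained parasite DNA overnight.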

ATS95 = system: ATS95
Method in brief: as §1

CP201 = system: CP201
Method in brief: as §1

CP203 = system: CP203
Method in brief: as §1

CP215 = system: CP215
Method in brief: as §1

CP247 = system: CP247
Method in brief: as §1

CP260 = system: CP260
Method in brief: as §1

CP266 = system: CP266
Method in brief: as §1

CP291 = system: CP291
Method in brief: as §1

CP325 = system: CP325
Method in brief: as §1

DIV14 = system: DIV14
Method in brief: as §1

DIV17 = system: DIV17
Method in brief: as §1

DIV30 = system: DIV30
Method in brief: as §1

GB4 = system: GB4
Method in brief: as §1

ICS = system: ICS
Method in brief: as §1

P93_24 = system: P93_24
Method in brief: as §1

PAD = system: PAD
Method in brief: as §1

PC26 = system: PC26
Method in brief: as §1

CP297 = system: CP297
Method in brief: as §1

CP335 = system: CP335
Method in brief: as §1

Measured: Potency
Potency is read from the fitted curve at half-maximal effect.

Cc1ccc(/C=C2/C(=O)C3(C)CCC2C3(C)C)cc1 (centres undefined)
inactive: 7G8 | ATS95 | CP201 | CP203 | CP215 | CP247 | CP260 | CP266 | CP291 | CP325 | DIV14 | DIV17 | DIV30 | GB4 | ICS | P93_24 | PAD | PC26

CNC1C(O)C(OC2C(NC(=O)C(O)CN)CC(N)C(OC3OC(CN)C(O)C(O)C3O)C2O)OCC1(C)O (centres undefined)
inactive: 7G8 | ATS95 | CP201 | CP203 | CP215 | CP247 | CP260 | CP266 | CP291 | CP297 | CP325 | DIV14 | DIV17 | DIV30 | GB4 | P93_24 | PAD | PC26

CCCC(=O)Nc1c(I)cc(I)c(C[C@H](CC)C(=O)O)c1I
inactive: 7G8 | ATS95 | CP201 | CP203 | CP215 | CP247 | CP266 | CP291 | CP297 | CP325 | CP335 | DIV17 | DIV30 | GB4 | ICS | P93_24 | PAD | PC26

Cc1cc2nc3c(=O)[nH]c(=O)nc-3n(CC(O)C(O)C(O)COP(=O)(O)O)c2cc1C (centres undefined)
inactive: 7G8 | ATS95 | CP201 | CP203 | CP215 | CP260 | CP266 | CP291 | CP297 | CP325 | CP335 | DIV17 | DIV30 | GB4 | ICS | P93_24 | PAD | PC26

O=C(O)Cc1sc(-c2ccc(Cl)cc2)nc1-c1ccccc1
inactive: 7G8 | ATS95 | CP201 | CP203 | CP247 | CP260 | CP266 | CP291 | CP297 | CP325 | CP335 | DIV14 | DIV17 | DIV30 | GB4 | ICS | P93_24 | PAD | PC26

CC1(C(=O)O)CCC2(C)CCC3(C)C(=CC(=O)C4C5(C)CCC(O)C(C)(C)C5CCC43C)C2C1 (centres undefined)
inactive: 7G8 | ATS95 | CP201 | CP203 | CP215 | CP247 | CP260 | CP291 | CP297 | CP325 | CP335 | DIV14 | DIV30 | GB4 | ICS | P93_24 | PAD | PC26

C[C@@H](O)[C@@H]1C(=O)N2C(C(=O)O)=C([C@H]3CCCO3)S[C@H]12
inactive: 7G8 | ATS95 | CP203 | CP215 | CP247 | CP260 | CP266 | CP291 | CP297 | CP325 | CP335 | DIV14 | DIV17 | DIV30 | GB4 | ICS | P93_24 | PAD | PC26

CC(CN1CC(=O)NC(=O)C1)N1CC(=O)NC(=O)C1 (centres undefined)
inactive: 7G8 | ATS95 | CP201 | CP203 | CP247 | CP260 | CP266 | CP291 | CP297 | CP325 | CP335 | DIV14 | DIV17 | DIV30 | GB4 | ICS | P93_24 | PAD | PC26

CO/N=C(/C(=O)N[C@@H]1C(=O)N2C(C(=O)O)=C(CSc3nnnn3C)CS[C@H]12)c1csc(N)n1
inactive: 7G8 | ATS95 | CP201 | CP215 | CP247 | CP260 | CP291 | CP297 | CP325 | CP335 | DIV14 | DIV17 | DIV30 | GB4 | ICS | P93_24 | PAD | PC26

CC(=O)C1(O)Cc2c(O)c3c(c(O)c2C(OC2CC(N)C(O)C(C)O2)C1)C(=O)c1c(O)cccc1C3=O (centres undefined)
active: 7G8 0.708 µM | ATS95 6.31 µM | CP247 5.01 µM | CP260 3.98 µM | CP266 15.1 µM | CP335 5.36 µM | DIV14 5.36 µM | DIV17 5.36 µM | GB4 6.75 µM | ICS 3.55 µM | P93_24 6.31 µM | PAD 10 µM | PC26 5.36 µM

NCCCCC(N)C(=O)O (centres undefined)
inactive: 7G8 | ATS95 | CP201 | CP203 | CP215 | CP247 | CP260 | CP266 | CP291 | CP325 | CP335 | DIV14 | DIV17 | DIV30 | GB4 | ICS | P93_24 | PAD

C[C@@H]1CCN(C(=O)[C@H](CCCNC(=N)N)NS(=O)(=O)c2cccc3c2NC[C@H](C)C3)[C@@H](C(=O)O)C1
inactive: 7G8 | ATS95 | CP201 | CP215 | CP247 | CP260 | CP266 | CP291 | CP297 | CP325 | CP335 | DIV14 | DIV17 | DIV30 | GB4 | ICS | P93_24 | PAD | PC26

Nc1nc(/C(=C/CC(=O)O)C(=O)NC2C(=O)N3C(C(=O)O)=CCSC23)cs1 (centres undefined)
inactive: 7G8 | ATS95 | CP201 | CP215 | CP247 | CP260 | CP266 | CP291 | CP297 | CP325 | CP335 | DIV14 | DIV17 | DIV30 | GB4 | ICS | P93_24 | PAD | PC26

C=C[C@@]1(C)C[C@H](OC(=O)CSC(C)(C)CNC(=O)[C@@H](N)C(C)C)[C@@]2(C)C(C)CC[C@@]3(CCC(=O)[C@@H]32)[C@H](C)[C@H]1O (some centres undefined)
active: 7G8 2.51 µM | ATS95 5.01 µM | CP203 1.07 µM | CP215 1.69 µM | CP247 4.47 µM | CP260 3.98 µM | CP291 1.69 µM | CP297 2.39 µM | CP325 0.213 µM | CP335 1.2 µM | DIV14 6.01 µM | DIV17 7.57 µM | DIV30 7.57 µM | GB4 3.79 µM | ICS 2.82 µM | P93_24 0.501 µM | PAD 4.47 µM | PC26 6.01 µM

CC(=O)N1CC(O)CC1C(=O)O (centres undefined)
inactive: 7G8 | ATS95 | CP201 | CP203 | CP215 | CP247 | CP266 | CP291 | CP297 | CP325 | CP335 | DIV14 | DIV17 | DIV30 | GB4 | ICS | P93_24 | PAD | PC26

COc1ccc2cc1Oc1cc3c(cc1OC)CC[N+](C)(C)C3Cc1ccc(cc1)Oc1c(OC)c(OC)cc3c1C(C2)[N+](C)(C)CC3 (centres undefined)
inactive: 7G8 | ATS95 | CP201 | CP203 | CP215 | CP260 | CP291 | CP297 | CP325 | CP335 | DIV14 | DIV17 | DIV30 | GB4 | ICS | P93_24 | PAD | PC26

O=C(O)c1ccc(N[C@@H]2OC[C@@H](O)[C@@H](O)[C@@H]2O)cc1
inactive: 7G8 | ATS95 | CP201 | CP203 | CP215 | CP247 | CP260 | CP291 | CP297 | CP325 | CP335 | DIV14 | DIV17 | DIV30 | GB4 | ICS | P93_24 | PAD | PC26

CO/N=C(/C(=O)N[C@@H]1C(=O)N2C(C(=O)O)=C(CSc3cnns3)CS[C@H]12)c1csc(N)n1
inactive: 7G8 | ATS95 | CP201 | CP203 | CP215 | CP247 | CP260 | CP291 | CP297 | CP325 | CP335 | DIV14 | DIV17 | DIV30 | GB4 | ICS | P93_24 | PAD | PC26

Nc1ncn(C2C[C@H](O)[C@@H](CO)O2)c(=O)n1 (some centres undefined)
inactive: 7G8 | ATS95 | CP201 | CP203 | CP247 | CP260 | CP291 | CP325 | CP335 | DIV14 | DIV17 | DIV30 | GB4 | ICS | P93_24 | PAD | PC26

C=C1NC(=O)c2cc(CN(C)c3ccc(C(=O)N[C@@H](CCC(=O)O)C(=O)O)s3)ccc2N1
inactive: 7G8 | ATS95 | CP201 | CP203 | CP215 | CP247 | CP260 | CP266 | CP325 | CP335 | DIV17 | DIV30

CC1(C)O[C@@H]2C[C@H]3[C@@H]4CCC5=CC(=O)C=C[C@]5(C)[C@H]4C(O)C[C@]3(C)[C@]2(C(=O)CO)O1 (some centres undefined)
inactive: ATS95 | CP201 | CP203 | CP215 | CP247 | CP291 | CP297 | CP325 | CP335 | DIV14 | DIV30 | PC26

Clc1ccc(CS[C@@H](Cn2ccnc2)c2ccc(Cl)cc2Cl)cc1
active: 7G8 0.562 µM | ATS95 3.55 µM | CP203 4.55 µM | CP291 5.73 µM | CP297 3.22 µM | CP335 1.28 µM | DIV14 5.1 µM | DIV17 5.1 µM | DIV30 3.22 µM | GB4 3.61 µM | ICS 0.891 µM | P93_24 1.26 µM | PAD 3.16 µM

Cn1cc(C(=O)[C@@H]2CCc3[nH]cnc3C2)c2ccccc21
inactive: ATS95 | CP201 | CP203 | CP215 | CP247 | CP260 | CP266 | CP291 | CP297 | CP325 | CP335 | DIV14 | DIV17 | DIV30 | GB4 | ICS | P93_24 | PAD | PC26

COc1ccc(C(=O)/C(Br)=C/C(=O)O)cc1
active: 7G8 10 µM
inactive: CP201 | CP203 | CP247 | CP260 | CP266 | CP291 | CP297 | CP325 | DIV14 | P93_24 | PAD | PC26

CC1=C(c2ccc(NN=C(C#N)C#N)cc2)NNC(=O)C1
inactive: ATS95 | CP201 | CP203 | CP215 | CP266 | CP291 | CP297 | CP325 | CP335 | DIV14 | DIV30 | ICS | P93_24 | PAD | PC26

C[C@H](CN1c2ccccc2Sc2cccnc21)N(C)C
active: ATS95 11.2 µM | CP203 13.5 µM | CP215 9.53 µM | CP247 3.98 µM | CP260 8.91 µM | CP297 15.1 µM | CP335 6.01 µM | DIV14 4.78 µM | DIV17 4.78 µM | GB4 6.75 µM | P93_24 8.91 µM
